HTT-AS promoter: Primary qHTS for Identification of Small Molecule Activators of Huntingtin-Antisense Promoter Activity; HEK293 HTT-AS promoter firefly luciferase reporter, 24 h; response scale: percent change from vehicle, -100% = no light; Potency, µM (doses to about 57.5 µM), without a hit: at the top dose activity change, positive = activation, most hits filed as activators; 48,000 compounds, 0.24% hits; also: potency is read from the fitted curve at half-maximal effect; nearly all actives have a fitted effect of over 55% in size
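HEK293 Fluc reporter, 2,500 cells/well, 24 h pre-culture; cpds up to 57.5 uM final, 24 h 37 degrees C; Dual-Glo, 10 min RT; normalized vehicle = 0%, zero RLU = -100%.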
NTMT1 inh: Primary qHTS for Inhibitors of N-terminal methyltransferase 1 (NTMT1): MTaseGlo Assay | N-terminal Xaa-Pro-Lys N-methyltransferase 1 (Homo sapiens), Q9BV86 | NTMT1 MTase-Glo SAH luminescence, purified enzyme | Potency, µM (top dose mostly 114 µM), without a hit: at the top dose activity change, negative = inhibition, actives largely listed as inhibitors | 59,000 compounds, 2.5% hits | AID 1645870, 2021;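 also: potency is read from the fitted curve at half-maximal effect; plate controls were DMSO vehicle for no effect and no enzyme for full effect; nearly all actives have a fitted effect of over 65% in size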
HTT prom inh: Primary qHTS for Identification of Small Molecule Inhibitors of Huntingtin Promoter Activity | HEK293 HTT promoter firefly luciferase reporter, 24 h | Potency, µM (doses to about 57.5 µM), without a hit: at the highest dose activity change, negative = inhibition, actives largely listed as inhibitors | 48,000 compounds, 0.93% hits | AID 1508623, 2021; also: potency is read from the fitted curve at half-maximal effect; nearly all actives have a fitted effect of over 50% in size
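Quantitative HTS used concentration series of up to 57.5 uM final on HEK293 luciferase reporter cells, 24 h at 37 degrees C. Readout was Dual-Glo firefly luminescence.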
DRV1 agonist: qHTS for Agonists of Human Resolvin D1 Receptor DRV1 | Probable G-protein coupled receptor 32 (Homo sapiens), O75388 | 48,000 compounds, 2.5% hits | CHO-K1 GPR32 beta-arrestin PathHunter luminescence, 90 min; zero percent set by DMSO-only wells | AID 1346428, 2018 | activation, % at 76.9 µM;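 active = activation of at least 60% and not above a set upper limit, about 1 call in 100 departs from these limits; inconclusive = activation of 40% to 60%, or above that upper limit; inactive = activation under 40%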; also: 0% is about no effect
Target sequence (O75388 whole entry, looked up): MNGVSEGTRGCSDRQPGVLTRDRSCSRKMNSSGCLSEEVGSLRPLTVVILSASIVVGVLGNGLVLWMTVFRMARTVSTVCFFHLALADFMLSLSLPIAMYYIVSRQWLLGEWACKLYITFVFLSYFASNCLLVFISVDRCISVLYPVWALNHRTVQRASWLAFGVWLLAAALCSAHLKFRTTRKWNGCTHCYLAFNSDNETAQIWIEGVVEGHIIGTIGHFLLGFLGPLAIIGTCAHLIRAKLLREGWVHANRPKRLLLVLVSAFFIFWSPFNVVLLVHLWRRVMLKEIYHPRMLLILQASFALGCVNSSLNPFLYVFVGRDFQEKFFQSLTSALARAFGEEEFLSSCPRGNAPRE
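Luminescent readout of beta-Gal complementation quantifies ligand-induced beta-arrestin association with GPR32 in CHO-K1 cells; 90 min compound incubation at 37 °C, detection 1 h at room temperature.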
DYRK1A KinaseGlo: Assay for Inhibitors of Dual-Specificity Tyrosine-(Y)-Phosphorylation Regulated Kinase 1A (Kinase-Glo assay); shares compounds with NTMT1 inh; recombinant DYRK1A, Kinase-Glo ATP depletion luminescence; Potency, µM (series often up to 76.9 µM), inactives show at the highest dose activity change, negative = inhibition, usual class: inhibitors; 100 compounds, 80% hits
CLK4 inh: Confirmation Assay for Inhibitors of CDC-like Kinase 4 (Kinase-Glo Assay): SAR round 2 | Potency, µM (series often up to 76.9 µM), for inactives: at the highest dose activity, negative = inhibition, most hits filed as inhibitors | recombinant Clk4, Kinase-Glo ATP luminescence, 4.5 h | shares compounds with NTMT1 inh | AID 493204, 2011 | 90 compounds, 90% hits
Sfp PPTase inh: qHTS Assay for Inhibitos of Bacillus subtilis Sfp phosphopantetheinyl transferase (PPTase): Chemistry Optimization Followup. shares compounds with NTMT1 inh. purified Sfp PPTase enzyme activity, qHTS. Potency, µM (highest dose often 114 µM), without a hit: at the top dose activity change, negative = inhibition, actives largely listed as inhibitors. 230 compounds, 78% hits
HM489 growth: qHTS for Inhibitos of Bacillus subtilis Sfp phosphopantetheinyl transferase (PPTase): Chemistry Optimization Followup in B. Subtilis HM489; shares compounds with NTMT1 inh; B. subtilis HM489 (acpS-) growth, BacTiter-Glo, 5 h; Potency, µM (series often up to 114 µM), without a hit: top-dose activity change, negative = inhibition, usual class: inhibitors; 220 compounds, 50% hits; AID 540353, 2011
Sfp PPTase gel: Gel-Based Assay for Inhibitos of Bacillus subtilis Sfp phosphopantetheinyl transferase (PPTase): Chemistry Optimization Followup; shares compounds with NTMT1 inh; purified Sfp PPTase, gel-based product detection; Potency, µM (top dose mostly 250 µM), for inactives: at the highest dose activity change, negative = inhibition, usual class: inhibitors; 220 compounds, 54% hits
Sfp gel: qHTS Assay for Inhibitors of Bacillus subtilis Sfp phosphopantetheinyl transferase (PPTase): Gel Based Assay; shares compounds with NTMT1 inh; purified Sfp PPTase, gel-based product detection; Potency, µM (titrated, usually from 250 µM), for the others: at the top dose activity change, negative = inhibition, most hits filed as inhibitors; 45 compounds, 90% hits
Sfp inh SAR2: qHTS Assay for Inhibitors of Bacillus subtilis Sfp phosphopantetheinyl transferase (PPTase): SAR Round 2; Potency, µM (doses to about 57.1 µM), without a hit: top-dose activity change, negative = inhibition, actives largely listed as inhibitors; shares compounds with NTMT1 inh; AID 602370, 2012; purified Sfp enzyme, PPTase activity, qHTS; 230 compounds, 87% hits
hGST A1-1 inh: qHTS Assay for Inhibitors of Bacillus subtilis Sfp phosphopantetheinyl transferase (PPTase): SAR in hGST A1-1 | AID 602391, 2012 | shares compounds with NTMT1 inh | hGST A1-1 enzyme activity counter-screen, qHTS | Potency, µM (top dose mostly 114 µM), without a hit: at the top dose activity change, negative = inhibition, actives largely listed as inhibitors | 55 tested, under 10 active
HSD17B4 inh: Extended Characterization of HPGD Inhibitors: Counterscreen Against HSD17b4 | shares compounds with NTMT1 inh | purified HSD17B4, estradiol/NAD+, NADH fluorescence | Potency, µM (doses to about 57.1 µM), inactives show at the highest dose activity change, negative = inhibition, usual class: inhibitors | 230 compounds, 10% hits
ALDH1A1 inh: Extended Characterization of HPGD Inhibitors: Counterscreen Against ALDH1A1 | shares compounds with NTMT1 inh | recombinant ALDH1A1, NADH fluorescence, propionaldehyde/NAD+ | Potency, µM (titrated, usually from 57.1 µM), for inactives: top-dose activity change, negative = inhibition, hits mostly inhibitors | 230 compounds, 93% hits
NNMT inh: Counterscreen qHTS for Inhibitors of N-terminal methyltransferase 1 (NTMT1): NNMT MTaseGlo assay | shares compounds with NTMT1 inh | NNMT MTase-Glo luminescence, SAH detection | Potency, µM (titrated, usually from 57.1 µM), for the others: top-dose activity, negative = inhibition, actives largely listed as inhibitors | 120 compounds, 10% hits
Target sequence (P40261 whole entry, looked up): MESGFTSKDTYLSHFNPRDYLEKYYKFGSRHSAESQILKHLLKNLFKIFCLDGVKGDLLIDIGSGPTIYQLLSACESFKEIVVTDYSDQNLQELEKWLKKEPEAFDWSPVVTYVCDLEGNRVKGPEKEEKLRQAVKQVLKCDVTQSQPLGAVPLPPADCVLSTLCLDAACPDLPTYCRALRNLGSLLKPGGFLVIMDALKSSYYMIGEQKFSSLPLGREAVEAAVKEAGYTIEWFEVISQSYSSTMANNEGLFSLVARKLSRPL
Active calls of the source: *; ? = inconclusive; · = no result given; ! = not active in a repeat; [ ] = dose if it differs, or a comment. Rows were chosen to be rich in hits. Some 4.6% of all compounds tested hit in one or more screens of this group. Unless noted, calls follow the shape of the dose curve; as a rule, active = well fitted curve in the direction sought with a large enough effect; inconclusive = small, poorly fitted or top-dose-only effect, or another doubt; inactive = no such curve, though single readings can be large; an effect the other way counts as inactive or inconclusive.

SMILES	HTT-AS promoter	NTMT1 inh	HTT prom inh	DRV1 agonist	Sfp PPTase inh	HM489 growth	Sfp PPTase gel	Sfp inh SAR2	others
Cc1ccccc1C(=O)N1CCc2cc(-c3nc(NC(=O)Cc4ccc5ccccc5c4)sc3C)ccc21	·	12%	·	·	·	·	·	·
Cc1ccsc1CN(C)c1ncnc2ccc(-c3ccc([C@@H](C)O)o3)cc12	·	8.9µM*!	·	·	·	·	·	·	CLK4 inh=0.16µM*
COc1cc2nc(N3CCN(C(=O)c4ccco4)C4CCCCC43)nc(N)c2cc1OC (stereo not given)	·	?	·	·	·	·	·	·	NNMT inh=24%
COc1cccc(NC(=S)N2CCN(c3ncc(C(F)(F)F)cc3Cl)CC2)n1	·	?	·	·	?	12%	5%	4.6µM*	HSD17B4 inh=-13%;ALDH1A1 inh=1.1µM*
CN(CCc1ccco1)c1ncnc2ccc(-c3ccc4c(c3)OCO4)cc12	·	?	·	·	·	·	·	·	CLK4 inh=0.092µM*
COc1ccccc1N1CCN(c2ncc3c(n2)CCN(Cc2ccccc2F)C3)CC1	-14%	20%	-11%	-3	·	·	·	·
O=C(CSCc1ccc(F)cc1)N1CCN(c2ccccc2F)CC1	23%	2%	2%	-13	·	·	·	·
CCOC(=O)c1ccoc1-c1ccc2ncnc(NCCc3cnc[nH]3)c2c1	·	-9%	·	·	·	·	·	·	DYRK1A KinaseGlo=?
CN(C)C/C=C/C(=O)Nc1cc2c(Nc3ccc(F)c(Cl)c3)ncnc2cc1OC1CCOC1 (stereo not given)	·	6.3µM*	·	·	·	·	·	·	NNMT inh=?
CN(CC1CCCCC1)c1ncnc2ccc(-c3ccc4c(c3)OCO4)cc12	·	·	·	·	·	·	·	·	CLK4 inh=0.058µM*
Cc1oc2ncn(C)c(=O)c2c1C(=O)N1CCN(c2cccc(C(F)(F)F)c2)CC1	-15%	5%	0%	-6	·	·	·	·
COC(=O)CCC(=O)OC[C@]1(C)CCC[C@@]2(C)C3CC[C@]4(C)C=CC3(CCC12)C4 (stereo not given in full)	·	-1%[29.8 µM]	·	·	·	·	·	·
Cc1cccc(Nc2nc(-c3ccncc3)cs2)c1	?	2.5µM*	-6%	·	·	·	·	·	NNMT inh=8.9µM*
NC(=O)NCCCC(NC(=O)Cc1ccccc1)C(=O)O (stereo not given)	·	-12%[57.5 µM]	·	·	·	·	·	·
FC(F)(F)c1cccc(N2CCN(C(=S)Nc3ccccn3)CC2)c1	·	·	·	·	2.4µM*	37µM*	25µM*	0.91µM*	HSD17B4 inh=-27%;ALDH1A1 inh=7.6µM*
Cc1cc(C)nc(NC(=S)N2CCN(c3cc(C(F)(F)F)cc(C(F)(F)F)c3)CC2)c1	·	·	·	·	3.3µM*	17%	?	0.51µM*	HSD17B4 inh=-2%;ALDH1A1 inh=22µM*
c1nc(NCCc2cnc[nH]2)c2cc(-c3ccoc3)ccc2n1	·	-2%	·	·	·	·	·	·	DYRK1A KinaseGlo=4.1µM*
C=C(C(=O)O)C1CCC(C)C2CCC(=O)OC2(C)C1 (stereo not given)	·	-1%[57.5 µM]	·	·	·	·	·	·
Cc1cc(C)nc(NC(=S)N2CCN(c3ccc(NS(C)(=O)=O)nn3)CC2)c1	·	-26%[57.5 µM]	·	·	?	0%	?	4.6µM*	HSD17B4 inh=-21%;ALDH1A1 inh=24µM*
CN1CCN(C2=Nc3ccccc3Nc3ccc(O)cc32)CC1	·	1%[57.5 µM]	·	·	·	·	·	·

Screening data (PubChem BioAssay)
